Consider 40 compounds from PubChem BioAssay (EPA / NIEHS).

The term AC50 denotes the concentration at which the activity in the assay is half-maximal.

Some compounds were tested as several samples or in several runs, with calls that do not always agree. Active and inactive are the calls of the source. Rule for the calls: active = hit-call score of the fitted dose curve at least 0.9, where 1 is the maximum; inactive = score below 0.9.

The nature of this test: ATG_DR4_LXR_CIS: Attagene CIS-FACTORIAL HepG2 Assay for human Liver X Receptor (LXR), DR4 submotif (AID 2282929). To be noted: HepG2 Attagene DR4 cis-reporter, mRNA transcription; actives raise or lower the signal. The method, then: ATG_CIS is a cell-based, multiplexed-readout assay that uses HepG2, a human liver cell line, with measurements taken at 24 hours after chemical dosing in a 24-well plate.ATG_DR4_LXR_CIS is one of 52 assay component(s) measured or calculated from the ATG_CIS assay. It is designed to make measurements of mRNA induction, a form of inducible reporter, as detected with fluorescence intensity signals by Reverse transcription polymerase chain reaction (RT-PCR) and Capillary electrophoresis technology.Data from the assay component ATG_DR4_LXR_CIS was analyzed into 1 assay endpoint. This assay endpoint, ATG_DR4_LXR_CIS, was analyzed with bidirectional fitting relative to DMSO as the negative control and baseline of activity. Using a type of inducible reporter, measures of mRNA for gain or loss-of-signal activity can be used to understand the reporter gene at the transcription factor-level as they relate to the gene NR1H2 and NR1H3. Furthermore, this assay endpoint can be referred to as a primary readout, because this assay has produced multiple assay endpoints where this one serves a reporter gene function. To generalize the intended target to other relatable targets, this assay endpoint is annotated to the nuclear receptor intended target family, where the subfamily is non-steroidal.
Human liver HepG2 cells are transiently transfected with multiple reporter transcription units (MRTUs) in 6-well plates using FuGene 6 reagent (Roche; 3 ml FuGene/1 mg DNA). The MRTU constructs are regulated by a cis-regulating element (promoter). […] A major difference between the CIS and TRANS system is that in CIS activities of endogenous TFs are measured, whereas the TRANS assay evaluates changes in activities of exogenous, chimeric NR-Gal4 proteins. […] At the end of 24 hour incubation, total RNA was isolated using TriZol reagent (Invitrogen). The isolated RNA is then reverse-transcribed using oligo(dT) primer and Mo-MLV reverse transcriptase (Invitrogen) with DNAse I (Ambion) treatment for 30 min. The one-tenth of the produced cDNA was amplified by PCR using Taq DNA polymerase (Invitrogen) and two reporter sequence-specific primers. The PCR products were fluorescently labeled by primer extension with 6-arboxyfluorescein (6-FAM) 5'-labeled reporter sequence-specific primer (2 min at 95 C, 20 s at 68 C and 10 min at 72 C) and these products were digested with 5U of HpaI (New England Biolabs) for 2h at 37 C. The fragments were purified using Qiaquick PCR columns (Qiagen), analyzed on an ABI 3130xL genetic analyzer (Applied Biosystems) with peak positions identified by using a set of X-rhodamine (ROX)-labeled MapMarker1000 molecular weight standards (BioVentures). The raw capillary electrophoresis data was processed using Attagraph software (Attagene).
Consider `C=COCC1CCC(COC=C)CC1` (stereo not given), for which the result was inactive.
With `CCn1cc(C(=O)O)c(=O)c2ccc(C)nc21`, the result was inactive.
For `CCCCCCCCCCCCOC(C)=O`, the result was inactive.
As for `CCC(CC)CO`, the call was inactive.
With `CCCCOCCOC(=O)c1ccccc1C(=O)OCCOCCCC`, the AC50 was 55.8 µM (active).
Take `CCCCOCC(C)OCC(C)O` (stereo not given): the result was inactive.
As to `CCO[Si](CC)(OCC)OCC`, the half-maximal activity concentration (AC50) is 155 µM (active).
Regarding `CC(C)(C)c1cc(CCC(=O)OCCSCCOC(=O)CCc2cc(C(C)(C)C)c(O)c(C(C)(C)C)c2)cc(C(C)(C)C)c1O`, the compound was classed as inactive.
Consider `CCCCCCCCCCOC(=O)c1ccccc1C(=O)OCCCCCCCC`, for which the result was inactive.
With `O=C(O)c1ccc(C(=O)O)c(C(=O)O)c1`, the outcome was inactive.
As to `CCCCCCCCCC(=O)OCC`, the result was inactive.
With `CN1CCc2cccc3c2[C@H]1Cc1ccc(O)c(O)c1-3`, the AC50 is 18.8 µM (active).
As for `CC(=O)OCC=C(C)CCC=C(C)CCC=C(C)C`, the AC50 was 33.4 µM (active).
For `COc1ccccc1O`, the compound was called inactive.
As for `S=c1[nH][nH]c(=S)s1`, the compound was called inactive.
Turning to `O=C1OC2(c3ccc(O)cc3Oc3cc(O)ccc32)c2ccccc21`, the result was inactive.
Same read-out and setting: in the case of `CC(C)=CCCC(C)=CC(=O)O` it was “inactive”.
Still for that read-out and setting: next, `CCOCC(C)O` (stereo not given): “inactive”; `C=C(C)C(=O)OCCOCCOC(=O)C(=C)C`: “inactive”; `Nc1ccc(O)c(N)c1`: “inactive”.
`O=C(O)c1ccco1`: the compound was called inactive.
On to `Nc1ccn([C@H]2CC[C@@H](CO)O2)c(=O)n1`, for which the compound was called inactive.
As for `CCCCCCCCCCCCS`, the concentration at half-maximal activity (AC50) is 33.4 µM (active).
With `COc1ccc(C(C)=O)cc1`, the result was inactive.
For the compound `CC(C)C(=O)OCC=Cc1ccccc1`, the result was inactive.
Regarding `C=C(C)CCCC(C)CCO` (stereo not given), the compound was called inactive.
Still for that read-out and setting: next, `CCCC1CCOC(C)S1` (stereo not given): “inactive”; `O=C(O)c1cc2ccccc2cc1O`: “inactive”; `COC(=O)C(C)Oc1ccc(Oc2ncc(C(F)(F)F)cc2Cl)cc1` (stereo not given): “inactive”.
On to `CCCC[N+](C)(CCCC)CCCC`, for which the compound was called inactive.
With `CC(C)N1C(=O)c2ccccc2C1=O`, the outcome was inactive.
In the case of `CC(=O)c1cccnc1`, the compound was called inactive.
As for `CC(CO)(CO)[N+](=O)[O-]`, the compound was classed as inactive.
As for `CCCCOCCOCCO`, the outcome was inactive.
Take `CC1=CC[C@@H]2C[C@H]1C2(C)C`: the compound was called inactive.
Regarding `Nc1ccc(N)c([N+](=O)[O-])c1`, the outcome was inactive.
Regarding `CCCCCCCC(=O)N(C)C`, the compound was classed as inactive.
As to `ClCCOCCOCCCl`, the call was inactive.
Turning to `CCOC(=O)CC(C)C`, the compound was classed as inactive.
On the same count and under the same terms, in the case of `CC/C(=C(\c1ccccc1)c1ccc(OCCN(C)C)cc1)c1ccccc1` it was “inactive”.
